Source: PubChem (several laboratories)
NOD2 RIPK2 PPI: NOD2-RIPK2 binding disruptors in cells, primary screen, fluorescence, CHO cells, BLA complementation. hit rate 0.38% among 360,000. inhibition, % at 4.98 µM. CCF4 ratio. AID 624267, 2012; in the data active = inhibition above about 21%
m5-HT2A agonist: mouse Htr2a agonists via beta-arrestin recruitment, primary screen, cell-based, luminescence; activation, % at 7.6 µM; hit rate 0.66% among 360,000; CHO-K1 mHTR2A beta-arrestin complementation; percent of 30 µM serotonin response; AID 624169, 2012; 5-hydroxytryptamine receptor 2A (Mus musculus), P35363;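 active = activation above a run cutoff, the mean activation of all tested compounds plus 3 SD, cut at about 14% in these data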
Target sequence (P35363 whole entry, looked up): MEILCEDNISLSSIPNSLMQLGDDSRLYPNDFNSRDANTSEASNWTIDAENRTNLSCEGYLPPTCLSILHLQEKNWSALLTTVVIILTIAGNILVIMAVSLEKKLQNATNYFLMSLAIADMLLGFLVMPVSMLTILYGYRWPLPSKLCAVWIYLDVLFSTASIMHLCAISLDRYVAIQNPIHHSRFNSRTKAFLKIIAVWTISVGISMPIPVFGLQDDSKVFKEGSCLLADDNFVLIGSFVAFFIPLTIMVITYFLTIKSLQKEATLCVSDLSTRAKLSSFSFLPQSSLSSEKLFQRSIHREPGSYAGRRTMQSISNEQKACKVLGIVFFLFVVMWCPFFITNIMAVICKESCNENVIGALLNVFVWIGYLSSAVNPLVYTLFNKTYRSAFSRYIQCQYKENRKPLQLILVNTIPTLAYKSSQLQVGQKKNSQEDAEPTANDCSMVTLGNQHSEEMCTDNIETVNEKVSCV
TLR9-MyD88 block: inhibitors of TLR9-MyD88 association in cells, primary screen, cell-based, CHO, BLA complementation, fluorescence; Toll-like receptor 9 (Homo sapiens) + Myeloid differentiation primary response protein …; hit rate 0.21% among 340,000; inhibition, % at 4.98 µM; CCF4 FRET ratio;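 active = inhibition above the mean over all tested compounds plus 3 SD, cut at about 21% in these data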
Rtt109 HAT inh: inhibitors of C. albicans Rtt109/Vps75 HAT, primary screen, biochemical, ThioGlo CoA-SH fluorescence, plate reader; purified Rtt109/Vps75, 4 h; inhibition, % at 34.9 µM; hit rate 0.16% among 330,000; AID 540336, 2011;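 active = inhibition of at least 50% in every replicate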
LANA-H2A inh: blockers of LANA interaction with H2A/H2B – biochemical, FP readout, HTS, primary screen | cell-free LANA-H2A/H2B peptide, fluorescence polarization | AID 2629, 2010 | hit rate 0.6% among 320,000 | inhibition, % (concentration not given with the values) | Protein LANA1 (Human herpesvirus 8 type P (isolate GK18)), Q9QR71; in the data active = inhibition mostly above about 10%, no sharp cut-off; inactive = mostly below about 6.7%
TLR4 MyD88 comp: inhibitors of TLR4-MyD88 association in cells, primary screen, cell-based, HeLa CL3-4, BLA complementation, FRET ratio; hit rate 0.18% among 200,000; HeLa CL3-4 TLR4/MyD88 BLA complementation; inhibition, % at 8.4 µM; Toll-like receptor 4 (Homo sapiens) + Myeloid differentiation primary response protein …; in the data active = inhibition above about 25%
NOD2-RIPK2 conf: NOD2-RIPK2 binding disruptors, retest, confirmation, fluorescence, CHO cells, BLA complementation, triplicate. AID 624370, 2012. shares compounds with NOD2 RIPK2 PPI. CCF4 FRET. inhibition, % at 4.98 µM. hit rate 70% among 1,200;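 active = mean inhibition across replicates above a set limit taken from the earlier primary screen, cut at about 21% in these data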
NOD2 BLA counter: NOD2-RIPK2 counterscreen BLA reporter activity. inhibition, % at 4.98 µM. shares compounds with NOD2 RIPK2 PPI. CHO BLA reporter, CCF4 FRET ratio. hit rate 57% among 1,200;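 active = mean inhibition above the low-control mean inhibition plus three low-control SD, cut at about 11% in these data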
Hits are given with their value; . = inactive; / = no result given. An excerpt weighted towards active compounds, which were near 1.8% of everything screened.

SMILES	NOD2 RIPK2 PPI	m5-HT2A agonist	TLR9-MyD88 block	Rtt109 HAT inh	LANA-H2A inh	TLR4 MyD88 comp	NOD2-RIPK2 conf	NOD2 BLA counter
COc1ccc(-c2cc3c(o2)CCCC3OCCN2CCOCC2)cc1 (stereo unspecified)	.	.	/	/	/	/	/	/
CCCNC(=O)c1cc(C2CCCN(C(=O)c3ccc(NC(C)=O)cc3)C2)on1 (stereo unspecified)	.	.	/	/	/	/	/	/
O=C1C(=C(I)I)c2ccccc2-c2ccccc21	68	.	.	.	/	/	84	.
Cc1cc(C(=O)CN2C(=O)c3cccc(N)c3C2=O)c(C)n1Cc1cccs1	23.8	.	.	.	.	.	28.8	41.8
O=C(CCNS(=O)(=O)c1c(Cl)cccc1Cl)OCC(=O)c1ccccc1	67	.	.	.	.	.	.	.
Cc1nn(C)c(C)c1S(=O)(=O)N(CC(=O)Nc1ccccn1)c1ccc(C(C)C)cc1	.	.	.	.	/	.	/	/
O=C(COC(=O)Cn1cc(C(F)(F)F)ccc1=O)Nc1ccc(Br)cc1F	.	.	.	.	/	/	/	/
COc1ccc(C2CC(c3c(O)cc(C)oc3=O)=NCCS2)c(OC)c1 (stereo unspecified)	23	.	.	.	.	.	.	.
Cc1ccc(S(=O)(=O)c2ccc(C)cc2)cc1	.	.	.	.	.	.	/	/
O=C1c2cccc3cccc(c23)C(=O)N1CCO	.	.	.	/	/	/	/	/
Cc1ccc(C(=O)c2c(C)oc3c2C(=O)C(=O)c2ccccc2-3)cc1	24	.	.	.	.	.	24	.
Cc1cccc(C)c1OCc1cc(C(=O)NC2CCC2)no1	.	.	.	.	.	/	/	/
CC(=O)OC[C@]12CC[C@H]3[C@@](C)(CC[C@H]4C(C)(C)CCC[C@]34C)[C@@H]1CC(C1=CC(=O)OC1O)O2 (stereo partly specified)	45.7	.	/	/	/	/	49.1	21.4
C=CCNc1nc2cc(-c3ccccc3C)sc2c(=O)n1C	.	.	/	/	/	/	/	/
O=C(Nc1ccc2nc3n(c(=O)c2c1)CCCCC3)c1c(F)ccc([N+](=O)[O-])c1F	23	.	.	.	.	/	23	.
COc1cccc(C(C(=O)NCc2ccccc2)N(C(=O)c2csnn2)C2CC2)c1 (stereo unspecified)	.	.	.	.	.	/	/	/
CCOC(=O)C1CCN(C(=O)COC(=O)c2cc([N+](=O)[O-])ccc2N2CCOCC2)CC1	.	.	.	.	.	/	/	/
COC(=O)[C@@]1(Cc2ccc(F)cc2)[C@H]2c3cc(C(=O)N(C)C)n(Cc4ccc(C)c(F)c4F)c3C[C@H]2CN1C(=O)c1ccccc1	.	.	/	/	/	/	/	/
Cc1ccc(S(=O)(=O)N2CC(O)C[C@H]2C(=O)OCC(=O)N2CCN(c3ccc(F)cc3)CC2)cc1C (stereo partly specified)	.	.	.	.	/	/	/	/
O=C(N/N=C/c1ccc([N+](=O)[O-])s1)c1ccccc1	.	.	.	.	.	.	/	/
COc1ccc(NC(=O)CSc2nc3c(c(=O)n2C)SCC3)cc1OC	.	.	.	.	.	/	/	/
O=C(Nc1ccc2nc3n(c(=O)c2c1)CCCCC3)c1cc([N+](=O)[O-])ccc1F	.	.	.	.	.	/	/	/
Cc1ccnc(N/C=C(\C#N)c2nc(-c3cccc(Br)c3)cs2)c1	27.0	.	.	.	.	.	30.0	29.7
Cc1ccc(C2CC(c3ccccc3)=NN2C(=S)Nc2ccccc2)o1 (stereo unspecified)	48.3	.	.	.	.	.	.	.
Cc1ccc(NN2C(=O)C=C(c3ccc(Cl)cc3)C2=O)cc1	51	.	.	.	.	.	82	11
SMILES	NOD2 RIPK2 PPI	m5-HT2A agonist	TLR9-MyD88 block	Rtt109 HAT inh	LANA-H2A inh	TLR4 MyD88 comp	NOD2-RIPK2 conf	NOD2 BLA counter
COC(=O)c1cc2c(cc1NC(=O)CSCCc1ccccn1)OCO2	25	.	.	.	.	.	.	.
CC(=O)c1cccc(NC(=O)CSc2nc3ccccc3c(=O)n2CCCN2CCOCC2)c1	.	.	.	.	.	/	/	/
O=C(Nc1ccc(Cl)cc1)Nc1ccc2c(c1)N1CCN=C1S2	21.6	.	.	.	.	.	36.1	19.2
C=C1C(=O)[C@]23C[C@H]1CCC2[C@@]1(C)C(C[C@@H]3O)[C@](C)(C(=O)OC)CC[C@@H]1OC(C)=O (stereo partly specified)	93	.	/	/	/	/	93	22
CCc1ccc(Nc2n[n+](-c3ccccc3)c(-c3ccc(N(CC)CC)cc3)s2)cc1	29	.	.	.	.	/	69	76
C=C1C(=O)[C@]23C[C@H]1CC[C@H]2[C@]1(C)[C@@H](OC(C)=O)CC[C@@](C)(C(=O)OC)[C@H]1C[C@@H]3OC(C)=O	59	.	/	/	/	/	56	.
CC1C=CC(C)C(C(=O)c2ccccc2)C1C(=O)c1ccccc1 (stereo unspecified)	29.6	.	.	/	/	/	.	.
Cc1ccc(/C=C2\Oc3c(ccc(O)c3CN3CCN(C)CC3)C2=O)cc1	28.6	.	.	.	.	.	.	24.9
CC(C)(C)N(Cc1ccccc1)C(=O)COC(=O)c1ccc(Br)o1	.	.	.	.	.	/	/	/
COc1cccc(C2=CC(c3ccc(C)cc3)n3ncnc3N2)c1 (stereo unspecified)	/	/	/	/	.	.	/	/
O=[N+]([O-])/C=C/c1cn(Cc2ccc(Cl)cc2)c2ccccc12	21	.	.	.	.	.	38	.
C/C(=N\NC(=O)c1cc(-c2ccncc2)nc2ccccc12)c1ccc(N2CCOCC2)cc1	24.3	.	.	.	.	.	.	.
CCOC(=O)c1cnc2ccc(Br)cc2c1NCCO	.	.	.	.	.	.	/	/
CCOC(=O)C1CCN(C(=O)c2ccc3nc(-c4ccc(OC)cc4)c(-c4ccc(OC)cc4)nc3c2)CC1	.	.	.	.	.	/	/	/
COc1ccc(CCN2CCCC(CN(C)Cc3cc(Cl)c(O)c(OC)c3)C2)cc1 (stereo unspecified)	.	.	.	.	.	/	/	/
COc1ccc(C(C)=O)cc1CSc1nc2ccccc2c(=O)n1-c1ccccc1C	24.0	.	.	.	.	.	.	.
Cc1cc(C)n2nc(SCC(=O)N3CCN(c4ccc(F)cc4)CC3)nc2n1	.	.	.	.	.	/	/	/
NNc1nc2ccc(F)cc2s1	30	.	.	.	.	.	.	.
